Measured values published in the supplement of paper PMC11732987, “Enantioselective OTUD7B fragment discovery through chemoproteomics screening and high-throughput optimisation” (Communications Chemistry, 2025).

Legend:
Experiment in all cases: log2 ratio of Biotin-Ahx-Ub-VS probe labelling (fragment/DMSO); higher = less target engagement (more negative = stronger competition), active = hit call of the paper (q ≤ 0.05, log2 ratio ≤ -1)
Conditions in all cases: compound concentration: 200 uM; treatment time: 3 h
USP42 = target: T1, USP42 (UniProt Q9H9J4)
T1 sequence (whole entry): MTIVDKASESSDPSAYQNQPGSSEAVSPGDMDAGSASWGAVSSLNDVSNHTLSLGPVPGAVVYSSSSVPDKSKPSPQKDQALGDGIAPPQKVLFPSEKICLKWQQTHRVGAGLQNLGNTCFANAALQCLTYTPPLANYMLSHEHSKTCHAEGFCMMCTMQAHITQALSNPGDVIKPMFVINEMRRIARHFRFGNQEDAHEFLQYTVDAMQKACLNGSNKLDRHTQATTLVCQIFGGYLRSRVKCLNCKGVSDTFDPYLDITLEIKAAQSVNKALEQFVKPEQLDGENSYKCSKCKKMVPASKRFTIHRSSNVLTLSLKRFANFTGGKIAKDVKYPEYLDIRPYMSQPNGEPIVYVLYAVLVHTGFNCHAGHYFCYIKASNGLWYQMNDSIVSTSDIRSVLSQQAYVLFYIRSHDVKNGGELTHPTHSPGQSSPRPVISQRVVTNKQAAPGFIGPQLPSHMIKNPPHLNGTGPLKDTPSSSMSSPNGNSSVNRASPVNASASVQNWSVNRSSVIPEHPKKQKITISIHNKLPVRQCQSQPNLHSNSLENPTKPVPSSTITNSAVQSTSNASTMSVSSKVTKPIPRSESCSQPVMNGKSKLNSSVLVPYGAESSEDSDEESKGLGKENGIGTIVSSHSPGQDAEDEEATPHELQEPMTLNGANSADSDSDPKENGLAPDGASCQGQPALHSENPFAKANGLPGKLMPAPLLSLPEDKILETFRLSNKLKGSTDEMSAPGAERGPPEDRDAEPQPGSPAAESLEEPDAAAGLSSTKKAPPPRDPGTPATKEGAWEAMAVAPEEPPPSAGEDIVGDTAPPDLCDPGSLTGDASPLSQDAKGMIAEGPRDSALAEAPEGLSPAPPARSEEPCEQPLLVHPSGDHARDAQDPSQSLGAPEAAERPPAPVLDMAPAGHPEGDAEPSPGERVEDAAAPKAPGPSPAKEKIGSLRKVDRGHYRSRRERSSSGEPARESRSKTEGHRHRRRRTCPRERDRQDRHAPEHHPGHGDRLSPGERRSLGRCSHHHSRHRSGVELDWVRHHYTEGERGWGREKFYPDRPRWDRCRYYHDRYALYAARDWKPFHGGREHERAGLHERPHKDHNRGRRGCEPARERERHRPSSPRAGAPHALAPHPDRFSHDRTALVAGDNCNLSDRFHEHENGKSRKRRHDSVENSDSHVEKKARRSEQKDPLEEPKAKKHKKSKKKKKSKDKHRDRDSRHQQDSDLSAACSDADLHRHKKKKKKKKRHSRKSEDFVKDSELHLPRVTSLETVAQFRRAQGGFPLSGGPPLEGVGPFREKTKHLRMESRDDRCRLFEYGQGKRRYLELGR
Outline: (§1)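 Labelled DUBs from HEK293T lysate were NeutrAvidin-enriched, digested with LysC and trypsin, and run by diaPASEF LC-MS/MS. Before that, each 495 µg sample in Tris/CHAPS/IGEPAL buffer with protease inhibitors was treated in triplicate with fragment at 200 µM or vehicle for 3 h, then with Biotin-Ahx-Ub-VS at 0.5 µM final for 1 h. Values are average log2 ratios of fragment over vehicle by unpaired t-test, based on global-median-normalised Spectronaut label-free quantities from proteins with ≥2 unique peptides.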

USP46 = USP46 (UniProt P62068)
Sequence of USP46 (P62068 whole entry): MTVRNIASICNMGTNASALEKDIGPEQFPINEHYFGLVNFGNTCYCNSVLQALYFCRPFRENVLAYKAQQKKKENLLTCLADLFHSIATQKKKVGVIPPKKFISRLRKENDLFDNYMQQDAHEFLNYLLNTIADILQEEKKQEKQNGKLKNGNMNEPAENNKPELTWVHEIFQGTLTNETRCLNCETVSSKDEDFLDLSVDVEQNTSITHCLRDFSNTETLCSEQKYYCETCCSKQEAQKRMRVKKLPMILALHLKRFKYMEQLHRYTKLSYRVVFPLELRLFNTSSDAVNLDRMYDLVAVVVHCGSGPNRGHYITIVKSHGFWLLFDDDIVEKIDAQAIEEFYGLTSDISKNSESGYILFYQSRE
Outline: as §1

USP47 = target: T2, USP47 (UniProt Q96K76)
T2 sequence (whole entry): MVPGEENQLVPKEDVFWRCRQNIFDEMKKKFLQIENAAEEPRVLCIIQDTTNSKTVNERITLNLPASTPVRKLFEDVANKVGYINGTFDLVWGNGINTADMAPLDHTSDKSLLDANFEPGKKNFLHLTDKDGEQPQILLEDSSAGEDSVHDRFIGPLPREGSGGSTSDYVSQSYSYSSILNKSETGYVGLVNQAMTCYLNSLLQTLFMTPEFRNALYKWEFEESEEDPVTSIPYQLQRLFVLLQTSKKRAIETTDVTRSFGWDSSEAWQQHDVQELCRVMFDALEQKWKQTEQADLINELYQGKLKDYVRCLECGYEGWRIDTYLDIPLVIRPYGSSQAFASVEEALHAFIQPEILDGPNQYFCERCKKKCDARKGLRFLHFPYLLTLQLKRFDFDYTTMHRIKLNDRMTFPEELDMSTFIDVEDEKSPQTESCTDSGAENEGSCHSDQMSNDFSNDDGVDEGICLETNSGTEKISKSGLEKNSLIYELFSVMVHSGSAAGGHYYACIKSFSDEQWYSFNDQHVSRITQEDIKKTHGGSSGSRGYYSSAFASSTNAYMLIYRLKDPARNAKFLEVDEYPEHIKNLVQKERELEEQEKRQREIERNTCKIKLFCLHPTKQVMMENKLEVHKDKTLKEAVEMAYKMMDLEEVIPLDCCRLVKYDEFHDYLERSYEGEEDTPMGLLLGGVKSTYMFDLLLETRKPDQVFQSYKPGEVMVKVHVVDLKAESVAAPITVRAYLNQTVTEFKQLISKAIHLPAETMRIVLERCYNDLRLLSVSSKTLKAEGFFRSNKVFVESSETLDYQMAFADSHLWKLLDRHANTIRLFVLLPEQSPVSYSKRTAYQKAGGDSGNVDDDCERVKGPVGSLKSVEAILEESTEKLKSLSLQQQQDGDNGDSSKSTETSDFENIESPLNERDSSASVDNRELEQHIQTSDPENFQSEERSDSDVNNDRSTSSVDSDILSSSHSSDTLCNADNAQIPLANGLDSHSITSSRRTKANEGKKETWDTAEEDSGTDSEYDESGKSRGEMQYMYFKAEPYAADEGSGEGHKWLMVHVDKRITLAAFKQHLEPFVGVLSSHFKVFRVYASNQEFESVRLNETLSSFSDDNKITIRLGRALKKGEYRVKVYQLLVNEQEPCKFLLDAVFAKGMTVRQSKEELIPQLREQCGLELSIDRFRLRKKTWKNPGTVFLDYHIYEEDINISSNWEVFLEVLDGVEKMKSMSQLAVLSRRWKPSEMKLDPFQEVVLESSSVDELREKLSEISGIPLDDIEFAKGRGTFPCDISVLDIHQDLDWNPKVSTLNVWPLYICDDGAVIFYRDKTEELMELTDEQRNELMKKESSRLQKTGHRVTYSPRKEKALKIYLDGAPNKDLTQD
Outline: as §1

USP48 = target: T3, USP48 (UniProt Q86UV5)
T3 sequence (whole entry): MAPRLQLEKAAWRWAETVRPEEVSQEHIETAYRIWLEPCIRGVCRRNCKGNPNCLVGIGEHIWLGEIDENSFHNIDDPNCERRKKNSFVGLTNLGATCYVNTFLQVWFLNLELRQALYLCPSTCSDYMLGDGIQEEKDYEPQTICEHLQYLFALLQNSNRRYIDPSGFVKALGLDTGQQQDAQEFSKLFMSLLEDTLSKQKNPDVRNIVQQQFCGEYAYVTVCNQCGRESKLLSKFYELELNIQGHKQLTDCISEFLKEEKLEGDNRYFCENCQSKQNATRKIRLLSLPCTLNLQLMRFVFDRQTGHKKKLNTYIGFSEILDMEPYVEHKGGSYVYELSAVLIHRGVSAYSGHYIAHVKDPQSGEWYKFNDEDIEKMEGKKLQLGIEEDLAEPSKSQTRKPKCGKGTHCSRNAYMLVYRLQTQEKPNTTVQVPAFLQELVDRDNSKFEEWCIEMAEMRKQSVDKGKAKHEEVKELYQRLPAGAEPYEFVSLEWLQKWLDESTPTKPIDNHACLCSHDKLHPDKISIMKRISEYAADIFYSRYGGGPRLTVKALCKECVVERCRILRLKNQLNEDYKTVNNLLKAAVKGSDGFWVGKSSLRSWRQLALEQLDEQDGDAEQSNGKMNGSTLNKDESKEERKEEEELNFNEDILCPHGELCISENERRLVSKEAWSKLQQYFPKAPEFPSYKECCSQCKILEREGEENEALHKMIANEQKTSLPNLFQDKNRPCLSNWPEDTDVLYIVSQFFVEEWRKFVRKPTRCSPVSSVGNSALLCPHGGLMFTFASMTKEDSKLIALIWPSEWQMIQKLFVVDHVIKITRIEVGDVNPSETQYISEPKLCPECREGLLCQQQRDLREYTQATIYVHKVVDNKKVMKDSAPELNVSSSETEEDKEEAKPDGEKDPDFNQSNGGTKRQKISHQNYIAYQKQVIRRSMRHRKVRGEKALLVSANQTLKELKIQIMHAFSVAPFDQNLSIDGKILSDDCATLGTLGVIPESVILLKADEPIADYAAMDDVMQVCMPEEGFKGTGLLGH
Outline: as §1

USP5 = target: T4, USP5 (UniProt P45974)
T4 sequence (whole entry): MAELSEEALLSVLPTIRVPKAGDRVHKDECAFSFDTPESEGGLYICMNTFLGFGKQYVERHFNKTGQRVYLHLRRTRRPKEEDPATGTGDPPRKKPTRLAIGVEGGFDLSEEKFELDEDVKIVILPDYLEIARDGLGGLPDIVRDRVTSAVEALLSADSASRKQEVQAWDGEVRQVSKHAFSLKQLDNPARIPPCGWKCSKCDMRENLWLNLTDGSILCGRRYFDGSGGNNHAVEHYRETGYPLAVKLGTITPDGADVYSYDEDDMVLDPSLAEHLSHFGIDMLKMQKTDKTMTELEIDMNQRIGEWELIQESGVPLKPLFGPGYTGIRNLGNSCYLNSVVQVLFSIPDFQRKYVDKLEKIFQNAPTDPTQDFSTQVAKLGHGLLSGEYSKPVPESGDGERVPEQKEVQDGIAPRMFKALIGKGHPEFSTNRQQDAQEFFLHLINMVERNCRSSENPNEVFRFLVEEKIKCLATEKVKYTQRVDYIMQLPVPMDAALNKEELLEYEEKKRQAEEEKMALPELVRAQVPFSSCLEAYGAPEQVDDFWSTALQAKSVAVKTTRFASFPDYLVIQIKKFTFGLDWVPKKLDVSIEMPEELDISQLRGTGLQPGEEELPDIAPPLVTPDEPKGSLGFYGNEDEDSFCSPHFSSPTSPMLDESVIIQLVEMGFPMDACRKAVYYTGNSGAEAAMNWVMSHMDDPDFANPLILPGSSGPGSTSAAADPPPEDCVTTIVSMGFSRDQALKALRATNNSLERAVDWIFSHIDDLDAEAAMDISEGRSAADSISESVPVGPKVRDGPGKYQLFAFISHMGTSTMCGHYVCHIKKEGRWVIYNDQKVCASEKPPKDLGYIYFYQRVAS
Outline: as §1

USP54 = USP54 (UniProt Q70EL1)
Sequence of USP54 (Q70EL1 whole entry): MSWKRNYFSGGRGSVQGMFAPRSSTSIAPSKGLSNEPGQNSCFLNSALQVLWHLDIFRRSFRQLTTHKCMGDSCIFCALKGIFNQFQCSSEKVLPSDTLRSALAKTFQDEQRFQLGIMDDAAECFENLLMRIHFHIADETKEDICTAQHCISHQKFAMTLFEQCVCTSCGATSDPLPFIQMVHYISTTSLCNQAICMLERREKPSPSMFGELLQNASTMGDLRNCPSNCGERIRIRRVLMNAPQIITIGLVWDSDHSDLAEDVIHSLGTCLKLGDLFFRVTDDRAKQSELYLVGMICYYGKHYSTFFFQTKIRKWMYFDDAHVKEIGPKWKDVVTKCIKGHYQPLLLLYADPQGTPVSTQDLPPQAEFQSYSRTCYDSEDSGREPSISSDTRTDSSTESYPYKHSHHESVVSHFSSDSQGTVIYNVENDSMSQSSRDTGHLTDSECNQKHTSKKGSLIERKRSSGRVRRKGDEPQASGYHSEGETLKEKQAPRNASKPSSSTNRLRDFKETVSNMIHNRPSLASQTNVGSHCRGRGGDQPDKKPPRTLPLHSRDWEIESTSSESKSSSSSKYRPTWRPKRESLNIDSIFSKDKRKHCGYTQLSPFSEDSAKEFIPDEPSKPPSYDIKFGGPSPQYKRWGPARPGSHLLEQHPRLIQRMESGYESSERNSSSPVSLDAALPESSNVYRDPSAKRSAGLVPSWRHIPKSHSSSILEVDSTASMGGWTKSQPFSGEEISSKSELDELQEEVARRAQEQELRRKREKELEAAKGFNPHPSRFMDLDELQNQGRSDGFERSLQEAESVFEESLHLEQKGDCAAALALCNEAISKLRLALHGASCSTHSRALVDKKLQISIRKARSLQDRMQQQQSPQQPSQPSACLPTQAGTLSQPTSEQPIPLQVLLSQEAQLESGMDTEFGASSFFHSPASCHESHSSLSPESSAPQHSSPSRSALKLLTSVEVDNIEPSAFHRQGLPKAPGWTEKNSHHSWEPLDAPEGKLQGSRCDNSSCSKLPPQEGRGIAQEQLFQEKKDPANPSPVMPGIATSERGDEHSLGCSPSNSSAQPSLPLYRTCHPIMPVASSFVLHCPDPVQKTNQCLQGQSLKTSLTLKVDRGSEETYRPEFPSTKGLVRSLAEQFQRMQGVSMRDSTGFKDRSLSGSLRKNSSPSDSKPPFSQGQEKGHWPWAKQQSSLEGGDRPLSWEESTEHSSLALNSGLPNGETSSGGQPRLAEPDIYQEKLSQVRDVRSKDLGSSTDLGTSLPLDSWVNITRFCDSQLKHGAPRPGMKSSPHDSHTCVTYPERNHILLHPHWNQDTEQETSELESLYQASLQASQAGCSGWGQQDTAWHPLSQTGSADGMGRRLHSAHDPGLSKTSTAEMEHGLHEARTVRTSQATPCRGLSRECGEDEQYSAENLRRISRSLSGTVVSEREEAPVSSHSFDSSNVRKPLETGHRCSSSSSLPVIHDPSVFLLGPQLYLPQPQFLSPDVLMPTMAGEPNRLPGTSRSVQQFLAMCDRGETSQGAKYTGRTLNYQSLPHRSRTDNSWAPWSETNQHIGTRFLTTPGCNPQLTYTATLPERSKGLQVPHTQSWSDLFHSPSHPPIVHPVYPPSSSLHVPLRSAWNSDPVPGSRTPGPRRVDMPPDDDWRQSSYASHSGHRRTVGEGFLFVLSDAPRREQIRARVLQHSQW
Outline: as §1

USP7 = USP7 (UniProt Q93009)
Sequence of USP7 (Q93009 whole entry, looked up): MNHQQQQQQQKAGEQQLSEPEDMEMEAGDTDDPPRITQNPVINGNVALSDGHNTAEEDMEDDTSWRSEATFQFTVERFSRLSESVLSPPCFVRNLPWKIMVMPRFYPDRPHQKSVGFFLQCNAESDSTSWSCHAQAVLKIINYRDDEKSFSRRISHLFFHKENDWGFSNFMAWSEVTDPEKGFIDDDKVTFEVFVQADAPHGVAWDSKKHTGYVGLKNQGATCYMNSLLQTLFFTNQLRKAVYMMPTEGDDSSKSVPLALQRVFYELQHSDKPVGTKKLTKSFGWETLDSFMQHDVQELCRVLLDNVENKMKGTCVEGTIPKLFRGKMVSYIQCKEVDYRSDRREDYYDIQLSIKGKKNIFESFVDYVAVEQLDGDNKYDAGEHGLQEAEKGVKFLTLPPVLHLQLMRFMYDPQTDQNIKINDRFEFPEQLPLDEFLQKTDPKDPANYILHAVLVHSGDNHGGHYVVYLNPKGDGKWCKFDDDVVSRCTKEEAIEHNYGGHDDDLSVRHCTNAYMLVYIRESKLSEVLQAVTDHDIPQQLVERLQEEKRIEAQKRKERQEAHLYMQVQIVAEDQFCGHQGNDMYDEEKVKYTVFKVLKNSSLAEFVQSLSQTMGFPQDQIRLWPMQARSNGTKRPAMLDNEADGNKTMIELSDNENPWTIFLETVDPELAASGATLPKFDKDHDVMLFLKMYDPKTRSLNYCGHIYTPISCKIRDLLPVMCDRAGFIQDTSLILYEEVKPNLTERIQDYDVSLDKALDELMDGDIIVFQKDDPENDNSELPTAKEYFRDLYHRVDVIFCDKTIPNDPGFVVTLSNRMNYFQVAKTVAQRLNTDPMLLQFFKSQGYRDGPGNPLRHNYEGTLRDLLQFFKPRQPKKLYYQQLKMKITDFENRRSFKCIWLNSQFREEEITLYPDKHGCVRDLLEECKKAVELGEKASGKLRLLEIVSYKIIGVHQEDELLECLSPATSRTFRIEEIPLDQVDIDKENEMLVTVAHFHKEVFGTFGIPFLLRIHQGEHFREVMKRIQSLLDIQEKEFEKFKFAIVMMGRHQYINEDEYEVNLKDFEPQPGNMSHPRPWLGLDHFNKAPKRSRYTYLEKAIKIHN
Outline: as §1

USP8 = target: T5, USP8 (UniProt P40818)
T5 sequence (whole entry): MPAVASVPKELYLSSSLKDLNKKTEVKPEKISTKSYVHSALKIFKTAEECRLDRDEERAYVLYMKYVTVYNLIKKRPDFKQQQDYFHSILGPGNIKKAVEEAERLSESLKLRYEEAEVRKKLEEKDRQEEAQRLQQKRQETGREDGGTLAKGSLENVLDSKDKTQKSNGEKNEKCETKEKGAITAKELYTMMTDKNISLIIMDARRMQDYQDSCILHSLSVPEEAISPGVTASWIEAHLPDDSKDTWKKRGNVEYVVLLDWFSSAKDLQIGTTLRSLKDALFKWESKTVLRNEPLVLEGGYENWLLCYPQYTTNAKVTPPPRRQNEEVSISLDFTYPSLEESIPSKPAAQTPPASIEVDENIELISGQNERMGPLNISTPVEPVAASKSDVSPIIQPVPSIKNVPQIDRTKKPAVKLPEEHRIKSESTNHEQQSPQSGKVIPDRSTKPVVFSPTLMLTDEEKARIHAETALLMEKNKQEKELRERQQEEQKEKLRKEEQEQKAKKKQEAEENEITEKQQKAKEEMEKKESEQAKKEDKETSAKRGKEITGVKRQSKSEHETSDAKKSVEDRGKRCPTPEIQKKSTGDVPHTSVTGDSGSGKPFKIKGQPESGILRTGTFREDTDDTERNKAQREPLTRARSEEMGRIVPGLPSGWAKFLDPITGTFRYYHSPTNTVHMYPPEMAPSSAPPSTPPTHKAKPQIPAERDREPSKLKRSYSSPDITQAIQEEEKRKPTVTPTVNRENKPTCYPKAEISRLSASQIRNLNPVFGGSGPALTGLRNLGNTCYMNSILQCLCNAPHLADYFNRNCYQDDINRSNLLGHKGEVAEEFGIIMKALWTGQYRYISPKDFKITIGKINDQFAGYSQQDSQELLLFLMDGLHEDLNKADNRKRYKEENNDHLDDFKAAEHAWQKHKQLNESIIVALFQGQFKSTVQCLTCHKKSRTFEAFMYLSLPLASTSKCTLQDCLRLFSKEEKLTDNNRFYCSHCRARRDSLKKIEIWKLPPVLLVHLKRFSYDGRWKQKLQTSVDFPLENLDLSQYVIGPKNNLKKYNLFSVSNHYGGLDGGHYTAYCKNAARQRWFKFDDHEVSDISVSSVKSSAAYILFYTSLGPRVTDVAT
Outline: as §1

Measured: log2 ratio of Biotin-Ahx-Ub-VS probe labelling

O=C(CCl)N1CCOC(CCc2ccccc2)C1 (stereo not drawn)
inactive: USP42 0.335 | USP46 -0.509 | USP47 -1.03 | USP48 -0.472 | USP5 -0.132 | USP54 0.433 | USP7 -0.763 | USP8 -0.555
